High-throughput results from PubChem BioAssay.
Compounds with a hit are over-represented: about 1.6% of the library has one in this group of screens.
KCNQ2 enhance – potentiators of rat KCNQ2 potassium channel; Potassium voltage-gated channel subfamily KQT member 2 (Rattus norvegicus), O88943; CHO-K1 KCNQ2, FluxOR thallium flux fluorescence; hits give high values; B-score at 10 µM; actives 0.54% (n = 310,000); AID 2239, 2010;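 active = fluorescence ratio B-score at least 3 SD of library B-scores, with initial fluorescence B-score within 3 of them, cut at about 5.3 in these data; same plate scores as AID 2156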;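 also: B-score of peak minus minimum over baseline fluorescence ratio after K+ and Tl+ stimulus; positive B-score means potentiation of KCNQ2 with more thallium influx and brighter signal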
KCNQ2 block – rat KCNQ2 potassium channel inhibitors, primary screen, cell-based, CHO-K1, FluxOR thallium flux, B-score; Potassium voltage-gated channel subfamily KQT member 2 (Rattus norvegicus), O88943; 20 min; hits give low values; B-score at 10 µM; actives 1.1% (n = 310,000); AID 2156, 2009;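 active = fluorescence ratio B-score at most minus 3 library SDs, with starting brightness B-score within 2 library SDs, cut at about -5.5 in these data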
Kir21 conf inh – mouse Kir2.1 channel blockers, retest, confirmation, cell-based, FluxOR thallium flux, duplicate; Tl flux remaining, % of negative control (hits give low values), % at 10 µM; shares compounds with KCNQ2 enhance; actives 41% (n = 2,300); Kir2.1-expressing cells, FluxOR thallium flux fluorescence; hits give low values;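 active = Primary-screen hit whose thallium flux fell at least 3 control SD below untreated wells in both duplicates, with normal baseline fluorescence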;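 also: 0% = blank wells without stimulus and 100% = stimulated no-compound controls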
HEK293 ctr – parental HEK293 activity in Kir2.1 inhibitor counter-screen | parental HEK293 cells, FluxOR thallium flux fluorescence; 0% = unstimulated blank wells | AID 2105 | actives 19% (n = 2,300) | shares compounds with KCNQ2 enhance | FluxOR signal as % of negative control (100 = no effect), % at 10 µM;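 active = dye signal at least 3 control SD above or below untreated wells in both duplicates, raw fluorescence within 3, either direction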;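 also: percent is based on the flux ratio of peak minus minimum fluorescence over baseline F0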
CHO-K1 ctr – nonspecific thallium flux increase in parental CHO-K1, confirmation, counter-screen for KCNQ2 potentiator project, cell-based, FluxOR thallium flux, duplicate | parental CHO-K1 cells, FluxOR thallium flux fluorescence; zero = vehicle mean+3SD, 100% = vehicle-minus-blank window | activity increase over 3SD of controls, % at 10 µM | shares compounds with KCNQ2 enhance | actives 43% (n = 1,200);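 active = signal rise of at least 3 SD above the untreated control mean, in both duplicate wells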;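 also: counter screen of KCNQ2 potentiator hits so any rise reflects channel-independent effects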
KCNQ1 pot spec – human KCNQ1 channel potentiation off-target, confirmation, selectivity assay for KCNQ2 potentiator project, cell-based, CHO, FluxOR thallium flux; activation over 3SD threshold, % at 10 µM; CHO KCNQ1 stable, FluxOR thallium flux fluorescence; beyond 3SD, as % of vehicle-control signal; shares compounds with KCNQ2 enhance; actives 28% (n = 1,200);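 active = fluorescence ratio rise of at least 3 SD of vehicle wells above their mean, in both replicate wells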;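 also: 0% = vehicle mean plus 3 SD and 100% = vehicle minus unstimulated blank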
KCNQ2 pot confirm – rat KCNQ2 channel potentiators, confirmation, cell-based, CHO, FluxOR thallium flux, duplicate | CHO-KCNQ2 cells, FluxOR thallium flux fluorescence | AID 2287, 2010 | shares compounds with KCNQ2 enhance | potentiation, less the hit threshold, % at 10 µM | actives 68% (n = 1,200);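 active = fluorescence ratio rising 3 SD or more over the vehicle control mean in both replicates, plus primary screen hit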;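 also: peak minus minimum thallium fluorescence divided by baseline after K/Tl stimulus; 0% = vehicle mean plus 3 SD and 100% = vehicle minus unstimulated blank difference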
Kir21 spec – mouse Kir2.1 channel activation off-target, confirmation, selectivity assay for KCNQ2 potentiator project, cell-based, HEK293, FluxOR thallium flux; shares compounds with KCNQ2 enhance; HEK293 Kir2.1, FluxOR thallium flux fluorescence; activity over 3SD threshold, % at 10 µM; actives 2% (n = 1,200);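 active = fluorescence ratio rise of at least 3 SD above the vehicle-control mean, seen in both replicates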;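 also: 0% = vehicle mean plus 3 SD and 100% = vehicle minus no-stimulus blank window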
KCNQ2 W236L pot – potentiators of retigabine-insensitive KCNQ2 W236L, mechanism study for KCNQ2 potentiator project, cell-based, rat KCNQ2 W236L, CHO, automated patch clamp; shares compounds with KCNQ2 enhance; automated patch clamp current; current increase over 3SD of negative controls (%), hits give high values, % at 25 µM; actives 10% (n = 940);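 active = current increase at least 3 SD of the untreated controls above them in both duplicate recordings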
Numbers without * were called inactive; i = inactive; x = no result given.

SMILES	KCNQ2 enhance	KCNQ2 block	Kir21 conf inh	HEK293 ctr	others
CCOC(=O)c1c(N)sc2c(OCC)c(Br)ccc12	2.1	i	x	x
O=C(O)c1ccc(Nc2cc(Cl)c3nonc3c2[N+](=O)[O-])cc1	1.1	i	x	x
CSc1ccc(S(=O)(=O)NCc2ccccc2)cc1	x	i	x	x
CN1C(=O)N(C)C2(c3ccccc3)NNC(N)=NC12c1ccccc1 (configuration not stated)	1.3	i	x	x
CN1CCN(CC(=O)N2c3ccccc3C(C)(c3ccc(Cl)cc3)CC2(C)C)CC1 (configuration not stated)	0.07	i	x	x
Cc1ccc(N/C=C/C(=O)C(C)(C)C)c(O)c1	8.3*	i	i	i	CHO-K1 ctr=-1;KCNQ1 pot spec=2.9*;KCNQ2 pot confirm=8.3*;Kir21 spec=-21;KCNQ2 W236L pot=i
COc1ccc(CCNC(=O)COc2cccc3c2OC(C)(C)C3)cc1OC	x	i	52%*	i
CCOC(=O)C1(CCOc2ccccc2)CCN(Cc2cnc(C)[nH]2)CC1	1.2	i	x	x
COc1ccc(C(=O)C(/C=N/O)=N/Nc2ccc(F)cc2)cc1	x	i	x	x
Cc1ccc([N+](=O)[O-])cc1S(=O)(=O)Nc1ccc(C(=O)NCc2ccccn2)cc1	x	i	x	x
Cc1ccc(C)c(OCc2cc(C(=O)N3CCN(c4ccccc4)CC3)no2)c1	x	i	x	x
Cc1c(NC(=O)CSc2ncnc3c2cnn3-c2ccccc2)c(=O)n(-c2ccccc2)n1C	2.8	i	x	x
Cc1cc(Cl)c(S(=O)(=O)N2CCCC2)cc1OCC(=O)NC1CCCCC1	27*	i	i	139%*	CHO-K1 ctr=-17;KCNQ1 pot spec=-5;KCNQ2 pot confirm=133*;Kir21 spec=-48;KCNQ2 W236L pot=i
COc1ccccc1CC(=O)Nc1cc(OC)c(NC(=O)c2ccccc2)cc1OC	x	i	x	x
Cc1ccc(C(=O)NCC(c2ccco2)N2CCOCC2)cc1 (configuration not stated)	1.6	i	x	x
O=C(Nc1nc(=O)c2ccccc2s1)c1ccc(F)cc1	5.8*	i	i	174%*	CHO-K1 ctr=-4;KCNQ1 pot spec=-30;KCNQ2 pot confirm=-12;Kir21 spec=-18
COc1cccc(C(=O)NC(C)c2cccc3ccccc23)c1OC (configuration not stated)	x	i	x	x
Cc1cccc(/C=C2\Sc3ccc(C(=O)N4CCCCC4)cc3N(C)C2=O)c1	x	i	x	x
COc1ccc2oc(C(=O)OCC(=O)N(C)CC(=O)Nc3ccc(C)cc3)c(C)c2c1	7.4*	i	i	i	CHO-K1 ctr=32*;KCNQ1 pot spec=-11;KCNQ2 pot confirm=-5;Kir21 spec=-33
O=C(COc1cccc2ccccc12)Nc1ccc(Cl)cc1C(=O)O	7.2*	i	i	129%*	CHO-K1 ctr=-2;KCNQ1 pot spec=-1;KCNQ2 pot confirm=23*;Kir21 spec=-31;KCNQ2 W236L pot=i
O=C(Nc1ccc(Cl)cc1Cl)N1CCN(c2ncccn2)CC1	2.2	i	x	x
S=c1[nH]c2ccc(Cl)cc2[nH]1	1.2	i	x	x
